PubChem BioAssay AID651965 (National Center for Advancing Translational Sciences (NCATS), 2013)
The whole screen tested about 340,000 compounds, of which about 6,400 (1.9%) were called active. About 4% were inconclusive and are not listed. The list comes from a sample in which actives are over-represented; it also holds similar structures and randomly drawn compounds. A number with no mark means an inactive call. Calls follow the shape of the dose curve; as a rule, active = well fitted falling curve with a large enough effect; inconclusive = small, poorly fitted or top-dose-only effect; inactive = no such curve, though single readings can be large or run the other way.

Target: ATP-dependent Clp protease proteolytic subunit (Bacillus subtilis (strain 168)) (UniProt P80244)
Experiment: qHTS Assay for Activators of ClpP; also: the source files actives as falling curves though it sought activators and does not explain the sign; nearly all actives have a fitted effect of over 65% in size
Conditions: purified B. subtilis ClpP, FRET peptide cleavage, 20 min; series mostly up to 57.5 µM; activity change, negative = active: at the top concentration
Procedure, shortened: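 Purified B. subtilis ClpP, 10 microg/mL final in Tris/HCl pH8 with KCl, BSA, glycerol and Tween-20, cleaved an Abz/nitrotyrosine-quenched decapeptide. Fluorescence (ex 320, em 430) was read at 0 and 20 min at room temperature. Delta was normalized to 5.8 microM ADEP and DMSO/no-enzyme controls.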
Potency is read from the fitted curve at half-maximal effect.

Compound	activity change, negative = active	Potency
CCOC(=O)c1cc2cc(C)ccc2[nH]1	–	14.1 µM (active)
CCc1ccc(C2C(C(=O)Nc3ccccc3)=C(C)Nc3c(C(=O)Nc4ccc(C)cc4)cnn32)cc1 (stereo not given)	–	31.6 µM (active)
CCc1nc2c(OCc3ccccc3)cccn2c1N(C)C(=O)c1ccco1	0.312%	–
CCCCC[C@H](C)N1C[C@@H](COCc2ccccc2)Oc2cc(N3CC[C@@H](N(C)C)C3)ccc2S1(=O)=O	-20.4%	–
C#CCNC(=O)C[C@@H]1C[C@@]2(C(=O)OCC)CCCC=C2N(Cc2ccco2)C1=O	2%	–
CCc1c(C)nc2cc(C)[nH]n2c1=O	–	22.4 µM (active)
Cc1ccc(C(=O)NC(=S)NCc2cccnc2)cc1	0.84%	–
Cc1ccc(-c2cnc(NC(=O)CCC(=O)N(C)Cc3ccccc3)n2C)cc1	-6.71%	–
C[C@@H]1CN([C@H](C)CO)C(=O)CCCn2nncc2CO[C@@H]1CN(C)S(=O)(=O)c1cccc(C#N)c1	-4.62%	–
Cc1ccc(-c2ccc(=O)n(Cc3ccc(F)cc3Cl)n2)cc1	0.44%	–
CCOC(=O)[C@]12CCCC=C1N(CCC1=CCCCC1)C(=O)[C@H](CC(=O)N1CCOCC1)C2	-2.91%	–
CC(C)(C)OC(=O)c1c(N)n(CCCN2CCCC2=O)c2nc3ccccc3nc12	38.4%	–
COc1ccccc1/C=C/C1=NC(=C\N(C)C)/C(=O)O1	–	25.1 µM (active)
CCOC(=O)[C@]12CCC=C1N(Cc1ccccc1)C(=O)[C@H](CC(=O)N1CCCC1)C2	-2.23%	–
O=C1CC2(CCCC2)Oc2ccc(Cl)cc21	4.22%	–
C[N+](C)(CCCCCC[N+](C)(C)CCCN1C(=O)c2cccc3cccc(c23)C1=O)CCCN1C(=O)c2cccc3cccc(c23)C1=O	4.06%	–
Cc1ccc(C(O)c2ncc(-c3ccccc3F)[nH]2)cc1F (stereo not given)	0.929%	–
O=c1[nH]cnc2c1c(-c1ccccc1)cn2-c1ccc(F)cc1	-3.07%	–
Cc1ccc2c(c1)c1ncn(CCC3=CCCCC3)c(=O)c1n2C	-29.4%	–
Cc1ccc2nc(-c3ccc(SCC(=O)Nc4cc(C)on4)nc3)[nH]c2c1	–	31.6 µM (active)
Cc1noc(C)c1S(=O)(=O)N(C)C[C@H]1OCCCC[C@@H](C)Oc2ccc(NC(=O)CCCN(C)C)cc2C(=O)N([C@H](C)CO)C[C@@H]1C	0.472%	–
CCN1C(=O)N[C@@H](c2ccccc2)C(C(=O)OC)=C1C	-0.536%	–

Compound	activity change, negative = active	Potency
COc1ccc(-n2nnnc2CNC(=O)c2ccc3ccccc3c2)cc1	-16%	–
Cc1cc(C)c(C2C3=C(Nc4c2c(C)nn4-c2ccccn2)c2ccccc2C3=O)c(C)c1 (stereo not given)	-1.74%	–
O=C(NCc1ccccc1)c1ccc2c(c1)nc1n2CCCCC1	-5.59%	–
Fc1ccc(Nc2nc(SCc3ccccc3Cl)nc3ccccc23)cc1	–	31.6 µM (active)
CCc1ccc(C(=O)COC(=O)c2ccco2)cc1	0.893%	–
CNc1cncc(-c2ccc(NS(C)(=O)=O)cc2)n1	4.84%	–
COC(=O)C1(C(=O)OC)C/C=C\CN(S(=O)(=O)c2ccccc2[N+](=O)[O-])CCC1	0.858%	–
CC(C)(C)c1ccc(C(=O)NCc2ccco2)cc1	-0.141%	–
COC(=O)Cc1c(-c2[nH]c3ccccc3c2CC(=O)OC)[nH]c2ccccc12	–	28.2 µM (active)
Cc1cc2[nH]ncc2cc1NC(=S)NC(=O)c1ccccc1	8.42%	–
CNCCCOc1cc2nc(N3CCCN(C)CC3)nc(NC3CCN(C)CC3)c2cc1OC	4.09%	–
COc1ccc(CCNC(=O)CSc2nc(C)nc3c2oc2ccccc23)cc1OC	1.33%	–
COC(=O)Cc1ccc(OC2(C)CCN(Cc3ccc4c(c3)OCCO4)C2)cc1 (stereo not given)	-7.62%	–
CN(C)c1ccc(-c2nnc(-c3cccnc3)o2)cc1	0.624%	–
CC(=O)NCCNC(=O)c1cc(-c2cccc3ccccc23)nc2ccccc12	-5.07%	–
NS(=O)(=O)c1ccc(NC(=O)COC(=O)c2c3c(nc4ccccc24)/C(=C\c2ccc4c(c2)OCO4)CCC3)cc1	-0.175%	–
CN(Cc1cn(Cc2ccc(C(F)(F)F)cc2)nn1)C1CN(Cc2cn(Cc3ccc(C(F)(F)F)cc3)nn2)S(=O)(=O)C1 (stereo not given)	2.25%	–
C=CCn1c(-c2ccc(Cl)cc2)ccc(C#N)c1=O	–	28.2 µM (active)
O=C1O/C(=C\c2ccc(O)cc2)C(O)=C1c1ccc(O)cc1	-2.31%	–
CCOc1ccc2nc(N3CCCN(C(=O)Nc4ccccc4C)CC3)c(C#N)cc2c1	-2.23%	–
CC(C)C[C@@H](COCc1ccc(Cl)cc1)N1CCN(C(=O)c2ccc(Cl)cc2Cl)CCC1=O	-4.04%	–
COc1cccc(OCc2cc(/C=N/NC(=O)c3nc(Cl)c(Cl)c(N)c3Cl)ccc2OC)c1	-23.6%	–

Compound	activity change, negative = active	Potency
COc1ccc2c(CN3CCN(S(=O)(=O)c4cccs4)CC3)cc(=O)oc2c1	-14.2%	–
CC1(C)CC(=O)c2cc(C(=O)NCc3ccccc3)c(=O)[nH]c2C1	-8.46%	–
COc1ccc2oc(=O)c(C(=O)O)cc2c1	–	20 µM (active)
CCn1c2ccccc2c2cc(NC(=O)COc3ccc(C)cc3C)ccc21	-24.8%	–
CCC(c1nnnn1-c1ccc2c(c1)OCCO2)N1CCN(c2ccc(C(F)(F)F)cn2)CC1 (stereo not given)	-0.91%	–
CCc1oc(-c2ccc(OC)cc2)c(C(=O)OCCCCCO)c1C(C)OCCO (stereo not given)	4.8%	–
NC(=O)c1ccc(NC(=O)COC(=O)c2c3c(nc4ccccc24)/C(=C\c2ccc4c(c2)OCO4)CCC3)cc1	1.3%	–
Cc1cccc2cc(C#N)c(N3CCCC3)nc12	–	28.2 µM (active)
COc1ccccc1-c1cc(NC(C)=O)c2ncc(-c3ccc(F)cc3)n2c1	4.69%	–
CCc1nc2c(OCCc3cccc(OC)c3)cccn2c1N(C)C(=O)c1ccc(C)cc1	-1.31%	–
CCOc1ccc2[nH]c(=O)c(C(c3nnnn3CCOC)N3CCOCC3)cc2c1 (stereo not given)	–	15.8 µM (active)
FC(F)(F)COc1nc(N2CCCCC2)nc(N2CCNCC2)n1	0.515%	–
CN(C(=O)CSc1nncc2ccccc12)C1CCCCC1	-1.88%	–
O=C(Cc1ccccc1)NCc1ccc(F)cc1	3.53%	–
O=S1(=O)CCN(Cc2ccccc2)CC1	0.68%	–
CC(=O)N1Cc2cc(C(=O)NCc3cccc(F)c3)nc(-c3cccc(C4=CCCC4)c3)c2[C@H]1CCO	-3.63%	–
COC(=O)[C@]12CCCCC=C1N(Cc1ccc(Cl)cc1Cl)C(=O)[C@H](CC(=O)NCc1cccc3ccccc13)C2	-14.3%	–
OC(c1nnc(-c2ccccc2)o1)c1cccs1 (stereo not given)	-0.78%	–
COc1ccc(C(=O)C(OP(=O)(OC)OC)c2ccccc2OC)cc1 (stereo not given)	-1.26%	–
O=C(NCc1ccccc1)C(c1ccc(F)cc1)N1CCN(C(=O)C2CCCO2)CC1 (stereo not given)	-1.43%	–
CC(C)(C)c1nc(NCC2CCCO2)c2nnn(Cc3ccccc3)c2n1 (stereo not given)	-0.0891%	–
